Source: PubChem
Only some compounds are listed: those with a hit (about 1.6% of all), similar ones and a draw of the others.
eIF4E 4G PPI: inhibitors of eIF4E and eIF4G interaction in translation initiation; 0.37% of 220,000 active; TR-FRET eIF4E-eIF4GI(517-606) binding, 2 h; AID 782; inhibition, % at 21.7 µM; P63073+Q04637;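 active = inhibition above about 30%, limit read from the data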;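 note: 0% = full FRET control wells and 100% = background wells lacking eIF4GI fragment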
eIF4H FP inh: inhibitors of RNA binding by human eIF4H; Q15056; eIF4H fluorescence polarization binding assay; inhibition, % at 35 µM; 0.94% of 290,000 active; AID 2012;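 note: calls also rest on retests at 20 µM and on dose response follow-up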
PABP polyA inh: PABP-poly(A) binding inhibition | calls only at 35 µM | P11940 | PABP-poly(A) RNA binding, fluorescence polarization | 1% of 290,000 active;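 note: calls also rest on retests at 20 µM and on dose response follow-up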
PERK inhibitor: blocks human PERK kinase; Q9NZJ5; CHO PERK-DD fusion, SEAP luminescence translation reporter; inhibition, % at 5.6 µM; 0.17% of 220,000 active; AID 1416;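 active = inhibition above the mean inhibition of all tested compounds plus 3 SD, set separately per screening campaign, cut at about 2.9% in these data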;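 note: PERK kinase domain activated by AP20187 dimerizer at 100 nM; 0% = DMSO with dimerizer and 100% = rapamycin at 8.4 µM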
Target sequence (Q9NZJ5 whole entry, looked up, the tested form may be a part): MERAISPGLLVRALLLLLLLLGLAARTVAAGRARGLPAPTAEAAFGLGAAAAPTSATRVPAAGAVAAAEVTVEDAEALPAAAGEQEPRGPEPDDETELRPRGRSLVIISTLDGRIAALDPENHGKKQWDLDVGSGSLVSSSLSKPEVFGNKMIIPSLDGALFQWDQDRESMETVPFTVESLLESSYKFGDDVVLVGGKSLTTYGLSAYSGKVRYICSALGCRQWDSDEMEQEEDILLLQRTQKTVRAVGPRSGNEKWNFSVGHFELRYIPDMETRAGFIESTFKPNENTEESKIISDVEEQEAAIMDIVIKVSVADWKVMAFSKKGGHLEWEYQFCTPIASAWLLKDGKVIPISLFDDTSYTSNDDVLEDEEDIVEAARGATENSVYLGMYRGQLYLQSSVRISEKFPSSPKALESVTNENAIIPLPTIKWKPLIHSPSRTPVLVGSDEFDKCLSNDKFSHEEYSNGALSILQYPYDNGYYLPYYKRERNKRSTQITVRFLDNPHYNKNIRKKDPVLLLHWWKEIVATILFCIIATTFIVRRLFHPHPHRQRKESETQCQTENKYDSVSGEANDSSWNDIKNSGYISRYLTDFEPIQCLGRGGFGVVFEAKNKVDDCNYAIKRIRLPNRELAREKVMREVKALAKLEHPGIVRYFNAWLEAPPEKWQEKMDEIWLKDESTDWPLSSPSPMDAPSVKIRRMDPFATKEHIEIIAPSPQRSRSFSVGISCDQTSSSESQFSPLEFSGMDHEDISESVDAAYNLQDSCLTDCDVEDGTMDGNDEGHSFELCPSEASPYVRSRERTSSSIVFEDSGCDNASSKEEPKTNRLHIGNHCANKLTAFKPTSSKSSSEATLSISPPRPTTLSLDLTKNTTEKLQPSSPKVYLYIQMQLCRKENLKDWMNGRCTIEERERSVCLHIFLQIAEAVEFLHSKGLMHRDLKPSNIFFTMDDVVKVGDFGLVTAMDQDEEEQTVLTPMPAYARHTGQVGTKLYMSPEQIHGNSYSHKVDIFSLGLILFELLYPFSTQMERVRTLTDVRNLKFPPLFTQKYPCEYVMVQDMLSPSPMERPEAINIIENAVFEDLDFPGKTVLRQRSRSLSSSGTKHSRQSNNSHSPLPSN
PABP1 MLLE inh: blocks PAM2 peptide binding to the PABP1 MLLE domain; 0.36% of 360,000 active; GST-MLLE / FITC-PAM2 fluorescence polarization; P11940; inhibition, % at 20 µM; in the data active = inhibition above about 35%, passing the limit was not always enough;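 note: plate controls were DMSO wells with GST-MLLE for no effect and wells lacking GST-MLLE protein for full effect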
The depositor's hits bear a star; i = inactive; u = inconclusive; x = not tested or not shown; + = active, no number; ! = a repeat was not active; [ ] = remark or other dose. Unless noted, the rule behind the calls is not given here.

SMILES | eIF4E 4G PPI | eIF4H FP inh | PABP polyA inh | PERK inhibitor | PABP1 MLLE inh
Cc1ccc2c(c1Cl)NC(C(=O)O)C1CC(Sc3ccccc3[N+](=O)[O-])C(Cl)C21 (stereo not drawn) | 21 | 87* | + | 0 | 22
CCCCn1c(NS(=O)(=O)c2ccccc2)c(C(=O)OCC)c2nc3ccccc3nc21 | 6 | + | + | -1 | -4
O=C(O)Cn1cc(C=C2C(=O)NC(=O)NC2=O)c2ccccc21 | x | u | + | x | 10
COC(=O)COc1ccc(/C=C2\C(=O)NC(=S)N(c3ccc(C)cc3)C2=O)cc1OC | x | -9 | i | x | 18
C[C@H]1C(=O)O[C@@H]2CCN3CC=C(COC(=O)[C@](C)(O)[C@]1(C)O)[C@H]23 | x | x | x | x | -6
O=C(O)c1cccc2c1NC(c1cccc([N+](=O)[O-])c1)C1CC(Sc3ccccc3[N+](=O)[O-])C(Cl)C21 (stereo not drawn) | 35* | 82* | i | 0 | 12
Cc1cccc(N2C(=O)CC(=O)NC2=O)c1 | -2 | 69* | i | 3 | -29
CCN(C(=O)COC(=O)c1cc(C)n(C2CC2)c1C)c1ccccc1 | x | x | x | x | -5
CN1C(=O)NC(=O)/C(=C/c2ccc([N+](=O)[O-])o2)C1=O | 10 | u | + | 2 | x
O=C(Nc1cccnc1)c1c(O)c2c(n(Cc3ccccc3)c1=O)CCCC2 | 61* | 3 | i | 0 | 6
COCCCNC(=O)c1c(NC(=O)c2ccccc2Cl)n(Cc2ccccc2)c2nc3ccccc3nc12 | -2 | 42* | i | 0 | -12
CCC(C(=O)Nc1ccc(Cl)cc1)N1CCCC1=O (stereo not drawn) | x | x | x | x | 8
CCN(CC)C(=O)c1ccc(N(Cc2ccccc2)S(C)(=O)=O)cc1 | x | -4 | i | x | 9
COC(=O)C1=C(c2c(C)noc2C)C[C@@H]2CC[C@H]1N2C(=O)NCCOc1ccc(OC)cc1 | x | x | x | x | 9
C=CCn1c(O)c(/C=C2\C=Nc3ccccc32)c(=O)[nH]c1=O | 0 | u | + | 1 | -44
O=C1CC(=O)N(c2cccc(Cl)c2)C(=O)N1 | 3 | u | u | 1 | -26
CC(C)(C)C(=O)c1cn(CC(=O)NCc2ccco2)c2ccccc12 | 3 | -10 | + | 1 | -143
COP(=S)(OC)c1c(C)nn(CCC#N)c1NC(=O)c1ccc(Cl)cc1 | x | -15 | i | x | -21
COc1cc2c(cc1OC)C13CCN4C=C5CCOC6CC(=O)N2C1C6C5CC43 (stereo not drawn) | x | x | x | x | 8
O=C(O)CCC(=O)NCCC1=c2ccccc2=N/C1=C\c1c(O)n(Cc2ccc(F)cc2)c(=S)[nH]c1=O | 60* | 34 | i | 1 | -15
CCOC(=O)c1c(N)n(CCN2CCCCC2)c2nc3ccccc3nc12 | -2 | 94* | + | -2 | -12
COCCCn1c(N)c(C(=O)Nc2ccccc2)c2nc3ccccc3nc21 | 1 | -2 | i | -2 | -2
CCN(CC)C(=O)c1ccc2c(c1)C1C=CCC1C(C(=O)O)N2 (stereo not drawn) | x | 85* | + | x | 17
CCN(CC)CCOC(=O)C(O)(c1ccccc1)c1ccccc1 | 1 | -15 | i | 0 | -9
CCC[N+]12CCC(CC1)C(C(O)(c1ccccc1)c1ccccc1)C2 (stereo not drawn) | 0 | -8 | i | 0 | 6
SMILES | eIF4E 4G PPI | eIF4H FP inh | PABP polyA inh | PERK inhibitor | PABP1 MLLE inh
CNC(=O)CSP(=S)(OC)OC | x | x | x | x | 40*
COc1cc2c(cc1OC)-c1c(OC)c(OC)cc3c1[C@H](C2)N(C)CC3 | 3 | 21 | i | -1 | 13
CN(C)C1C(=O)C(C(N)=O)=C(O)C2(O)C(=O)C3=C(O)c4c(O)cccc4C(C)(O)C3C(O)C12 (stereo not drawn) | x | 99* | + | x | 21
CCCCn1c(=O)c(C(=O)NCc2ccccc2Cl)c(O)c2ccccc21 | x | 6 | i | x | -8
CN(C)P(=O)(CCl)Nc1ccccc1 (stereo not drawn) | 3 | 96* | + | 0 | 10
Cn1c(O)c(Cc2cccc(Cl)c2Cl)c(=O)n(C)c1=O | x | 2 | i | x | 6
COc1ccc(-c2ccc3n2Cc2cnnn2-c2ccccc2-3)cc1 | x | x | x | x | 9
O=c1[nH]c(O)c(N=Nc2cc([N+](=O)[O-])ccc2O)c(=O)[nH]1 | -1 | -5 | i | -1 | -11
COc1cc(/C=C2\C[C@H]3[C@@H]4CC=C5C[C@@H](N6CCCC6)CC[C@]5(C)[C@H]4CC[C@]3(C)[C@H]2O)cc(OC)c1OC | x | x | x | x | -72
Cc1ccc2cc(C=C(C#N)C#N)c(Cl)nc2c1 | 10 | u | i | 0 | 53*
C[C@@H]1CN([C@@H](C)CO)C(=O)CCCn2nncc2CO[C@H]1CN(C)C(=O)Oc1ccccc1 | x | x | x | x | -2
c1cncc(C2CCCCN2)c1 (stereo not drawn) | 8 | -5 | i | 0 | 3
CC[C@@H](C(N)=O)N1CCCC1=O | 98* | 8 | i | 2 | x
CC1CC2(C)C(=CC1=O)CCC1C3CCC(C)(O)C3(C)CC3OC312 (stereo not drawn) | x | x | x | x | 6
COc1ccccc1NC1(C#N)CCCCC1 | 0 | 3 | i | 0 | -13
CCN(CC)c1ccc(N=Cc2c(O)n(-c3cc(OC)ccc3OC)c(=O)[nH]c2=O)cc1 | 1 | 99* | + | 1 | -96
CC(C)(C)N1C(=O)NC(=O)/C(=C\c2ccc3c(c2)CCN3CCCCl)C1=O | 0 | 80 | + | 0 | -142
CCN(CC)c1ccc(/C=N/c2sc3c(c2C#N)C2CCN3CC2)c(O)c1 | 12 | u | i | 1 | 27
CC/C(=N\Nc1cccc2ccccc12)c1c(O)[nH]c(=O)[nH]c1=O | 4 | 54* | i | 0 | -9
CN1CC=C2C(C#N)=C(N)C(C#N)(C#N)C(c3ccncc3)C2C1 (stereo not drawn) | x | 122* | + | 1 | 96
CC(=O)c1cn(CCCOc2ccccc2)c2ccccc12 | 2 | 3 | i | -1 | -4
O=C1NC(=O)N(c2ccccc2)C(=O)/C1=C\c1ccc([N+](=O)[O-])s1 | 3 | u | u | 0 | x
CCOP(=O)(Cc1cc(C(C)=O)c(C)o1)OCC | 2 | 47 | i | 1 | 40*
COc1cc(N2CCOCC2)ccc1C=C1C(=O)NC(=O)NC1=O | -6 | 69* | + | 0 | 1
O=C1NC(=O)N(c2ccccc2)C(=O)/C1=C\c1ccc([N+](=O)[O-])o1 | 14 | 78* | + | 1 | x
O=c1[nH]c(=O)n(Cc2ccccc2Cl)c(O)c1C=Nc1ccc(F)cc1 | 1 | u | i | 1 | -22
O=c1[nH]c(=O)n(-c2cccc(Cl)c2)c(O)c1/C=N/c1ccccn1 | 9 | 85* | + | 0 | -33
CC(C)N1C(=O)CC2(CC[N+](C)(CCOC(=O)C(O)(c3ccccc3)c3ccccc3)CC2)C1=O (stereo not drawn) | 1 | 1.2* | + | 0 | -107
